Drawing on PubChem BioAssay AID1347418 (Sanford-Burnham Center for Chemical Genomics, 2020), this text covers inhibition for 112 molecules.

Structures are written as SMILES. Screen size: about 1,300 compounds; about 750 (58%) were called active. This is one part of the list. Unmarked numbers belong to inactive results.

The target of this assay is Sulfhydryl oxidase 1 (Homo sapiens) (UniProt O00391). The experiment in a line: inhibition of human sulfhydryl oxidase QSOX1 – biochemical, ROS-Glo H2O2 luminescence, HTS, primary screen (AID 1347418). The conditions noted are these: recombinant QSOX1, ROS-Glo H2O2 luminescence; at 12.5 µM; stronger effect = higher value; active = any value above zero.
Sequence of Sulfhydryl oxidase 1 (Homo sapiens) (O00391 whole entry, looked up): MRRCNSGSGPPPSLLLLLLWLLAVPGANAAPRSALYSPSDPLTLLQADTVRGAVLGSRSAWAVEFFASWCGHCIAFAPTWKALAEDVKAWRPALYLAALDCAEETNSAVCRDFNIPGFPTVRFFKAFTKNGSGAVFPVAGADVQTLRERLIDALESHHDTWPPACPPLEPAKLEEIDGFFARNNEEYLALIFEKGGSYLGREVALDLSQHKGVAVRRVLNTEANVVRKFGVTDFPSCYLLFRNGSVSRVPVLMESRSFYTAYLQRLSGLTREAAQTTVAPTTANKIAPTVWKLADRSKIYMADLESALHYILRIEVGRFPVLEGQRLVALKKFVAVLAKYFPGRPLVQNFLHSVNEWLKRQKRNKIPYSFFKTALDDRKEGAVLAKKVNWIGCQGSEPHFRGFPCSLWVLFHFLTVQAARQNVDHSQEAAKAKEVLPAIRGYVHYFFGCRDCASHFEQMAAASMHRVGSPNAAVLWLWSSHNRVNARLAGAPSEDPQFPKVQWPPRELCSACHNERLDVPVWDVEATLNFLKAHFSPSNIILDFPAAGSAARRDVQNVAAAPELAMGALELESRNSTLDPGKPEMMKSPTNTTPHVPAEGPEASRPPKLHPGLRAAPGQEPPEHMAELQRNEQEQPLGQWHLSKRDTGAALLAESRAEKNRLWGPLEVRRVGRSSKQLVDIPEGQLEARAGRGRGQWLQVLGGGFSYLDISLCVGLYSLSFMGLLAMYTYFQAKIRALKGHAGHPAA
As to `COc1cc2c(CCNC(C)=O)c[nH]c2cc1O`, the inhibition is 45.2% (active).

In the case of `CCN(CC)CCOC(=O)C1(C2CCCCC2)CCCCC1`, the inhibition is -1.9%. Under `O=C(O)C1CN(CCCP(=O)(O)O)CCN1` (configuration not stated) stands 2.1% (active); under `CCOC(=O)N1CCN(/[N+]([O-])=N/Oc2ccc([N+](=O)[O-])cc2[N+](=O)[O-])CC1`, -34%.

Turning to `Cc1cc(O)c2c(c1)C(=O)c1cc(O)cc(O)c1C2=O`, the inhibition was 10.6% (active). Consider `CCCOC(=O)c1c(-c2ccccc2)nc(CC)c(C(=O)SCC)c1CCC`, for which the inhibition is -3.6%. Under `C=C[C@H]1CN2CC[C@@H]1C[C@H]2[C@@H](O)c1ccnc2ccc(OC)cc12` stands -3%; under `N[C@@H](Cn1ccc(=O)c(O)c1)C(=O)O`, -3.8%. With `CCCCCC[C@@H]([C@@H](C)O)n1cnc2c(N)ncnc21`, the inhibition was -0.9%. For `CSc1nc(N)c2ncn([C@@H]3O[C+](COP(=O)([O-])OP(=O)(O)O)[C@H](O)C3O)c2n1` (some centres not stated), the inhibition was 0.7% (active). For `C=C[C@H]1CN2CC[C@@H]1C[C@@H]2[C@H](O)c1ccnc2ccc(OC)cc12`, the inhibition was -1.1%. As to `Fc1ccc(C(OCCCc2cnc[nH]2)c2ccc(F)cc2)cc1`, the inhibition was 4.3% (active). On to `CCOC(=O)N1CCC(=C2c3ccc(Cl)cc3CCc3cccnc32)CC1`, for which the inhibition is -1.5%.

With `CN(C)C/C=C(/c1ccc(Br)cc1)c1cccnc1`, the inhibition was 2.7% (active). On to `COC(=O)C1=C(C)NC(C)=C(C(=O)OCCN(C)Cc2ccccc2)C1c1cccc([N+](=O)[O-])c1` (configuration not stated), for which the inhibition is -1.6%. For the molecule `CCC1(C)CC(=O)NC1=O` (configuration not stated), the inhibition is 0.9% (active). `CO/N=C(\C(=O)N[C@@H]1C(=O)N2C(C(=O)O)=C(CSc3nc(=O)c(O)nn3C)CSC12)c1csc(N)n1` (some centres not stated): the inhibition was -1.9%. In the case of `COc1cc(OC)c(/C=C2/C(=O)Nc3ccccc32)c(OC)c1`, the inhibition is -8.1%. On to `Nn1nnc2ccccc21`, for which the inhibition was 0.7% (active). As for `Cc1[nH]c(=O)c(C#N)cc1-c1ccncc1`, the inhibition is -3.2%.

As for `C(=C\c1ccccc1)/CN1CCN(C(c2ccccc2)c2ccccc2)CC1`, the inhibition was 4.9% (active).

Regarding `CC(=O)OCC1=C(C(=O)O)N2C(=O)[C@@H](NC(=O)Cc3cccs3)[C@H]2SC1`, the inhibition is 1% (active). For `CC(=O)OCC(=O)[C@@]1(O)CC[C@H]2[C@@H]3CCC4=CC(=O)CC[C@]4(C)[C@H]3C(=O)C[C@@]21C` the value was -7.3%; for `NCCNS(=O)(=O)c1cccc2c(Cl)cccc12`, 0.1% (active); for `CC1=C(/C=C/C(C)=C/C=C/C(C)=C/C(=O)O)C(C)(C)CCC1`, 2.4% (active). As to `COc1ccc2cc([C@H](C)C(=O)O)ccc2c1`, the inhibition is -0.6%.

Consider `O=C1NC(=O)/C(=C/c2ccc3nccnc3c2)S1`, for which the inhibition is 4.5% (active).

Regarding `Cn1cc(C2=C(c3ccc(Cl)cc3Cl)C(=O)NC2=O)c2ccccc21`, the inhibition is -1.7%. For `Cc1ccccc1/C=C/C1=NCCN1`, the inhibition is 0.5% (active). With `Cc1nc2c([nH]1)c(=O)n(C)c(=O)n2Cc1ccco1`, the inhibition was -1.4%.

`CC(C)(C)c1ccc(C(O)CCCN2CCC(C(O)(c3ccccc3)c3ccccc3)CC2)cc1` (configuration not stated): the inhibition was -4%.

Regarding `CC(CN(C)C)CN1c2ccccc2CCc2ccccc21` (configuration not stated), the inhibition is 2% (active). In the case of `O=C(/C=C/c1ccc(O)c(O)c1)OCCc1ccccc1`, the inhibition is 19.7% (active). For `Cc1cc(C(C)(C)C)c(O)c(C)c1CC1=NCCN1` the value was -1.4%; for `CNCC[C@H](Oc1ccc(C(F)(F)F)cc1)c1ccccc1`, 11.2% (active); for `N=S(=O)([O-])Cc1noc2c1C=C[C+]=C2`, -4.8%. In the case of `O=c1cc(-c2ccccc2)[nH]c2nc(Cl)ccc12`, the inhibition was -0.2%.

With `CC(C)(C)c1cc(/C=C(\C#N)C(N)=S)cc(C(C)(C)C)c1O`, the inhibition was 37.7% (active).

Turning to `CN(C)[C@@H]1C(=O)C(C(N)=O)=C(O)[C@@]2(O)C(=O)C3=C(O)c4c(O)ccc(Cl)c4[C@@H](O)[C@H]3C[C@@H]12`, the inhibition was 9.5% (active). For the molecule `O=c1[nH]c2cc(C(F)(F)F)ccc2n1-c1cc(C(F)(F)F)ccc1O`, the inhibition was 1.4% (active). Consider `N#C/C(=C\c1ccc(-c2cc(Cl)ccc2Cl)o1)C(=O)Nc1cccc2ncccc12`, for which the inhibition is 3.5% (active). On to `O=S(=O)(c1cccc2c(I)cccc12)N1CCCNCC1`, for which the inhibition was 8.3% (active). Regarding `CCCN(CCC)C(=O)C(CCC(=O)O)NC(=O)c1ccccc1` (configuration not stated), the inhibition is -6.3%. For `CCNc1nc2c(ncn2[C@H]2C[C@H](O)[C@@H](CO)O2)c(=O)[nH]1` the value was -0.7%; for `CC(C)C[C@H]1C(=O)N2CCC[C@H]2[C@]2(O)O[C@](NC(=O)[C@@H]3C=C4c5cccc6[nH]c(Br)c(c56)C[C@H]4N(C)C3)(C(C)C)C(=O)N12`, 4% (active); for `NC(N)=NCCC[C@H](N)C(=O)O`, 6% (active). For `COc1ccc(-c2cc3ncc(C)n3c(Nc3ncccc3C(N)=O)n2)cc1OC`, the inhibition is -0.2%. Under `COc1cc(CNC(=O)CCCCCCC(C)C)ccc1O` stands 7.6% (active); under `CN1CCN(C2Cc3ccccc3Sc3ccc(Cl)cc32)CC1` (configuration not stated), -2.3%.

With `CCCN1C[C@H](CSC)C[C@@H]2c3cccc4[nH]cc(c34)C[C@H]21`, the inhibition was 7.8% (active). For the molecule `CC(C)N(CCC(=O)c1ccc2ccccc2c1)Cc1ccccc1`, the inhibition is -1.7%. For `NC(=O)c1cnccn1`, the inhibition was 0.9% (active). Take `Nc1ccc(CCNc2ncnc3c2ncn3C2OC(CO)C(O)C2O)cc1` (configuration not stated): the inhibition was 4% (active).

`CCCCCC(O)c1cccc(OCc2ccc3ccccc3n2)c1` (configuration not stated): the inhibition was 2.8% (active). For `O=C(OCCN1CCOCC1)C1(c2ccccc2)CCCCC1` the value was 2.5% (active); for `CC(C)ON([C@@H](C(=O)NO)C(C)C)S(=O)(=O)c1ccc(-c2ccccc2)cc1`, 8.9% (active). Regarding `NCCS(=O)(=O)O`, the inhibition was -4.9%. Regarding `O=C(O)CCc1nc(-c2ccccc2)c(-c2ccccc2)o1`, the inhibition is 3.2% (active). As to `CCC1C(=O)OCC1Cc1cncn1C` (configuration not stated), the inhibition is 5.6% (active). With `O=C(c1ccccc1)c1ccc2n1CCC2C(=O)O` (configuration not stated), the inhibition is -5%. For `Clc1ccc(N2CCN(Cc3c[nH]c4ncccc34)CC2)cc1` the value was 24.1% (active); for `CCCCNc1ccc(C(=O)OCCN(C)C)cc1`, -1.8%; for `Cc1cc2c(C(C)C)c(O)c(O)c(C=O)c2c(O)c1-c1c(C)cc2c(C(C)C)c(O)c(O)c(C=O)c2c1O`, 50.4% (active). On to `CC(CCc1ccccc1)NCC(O)c1ccc(O)c(C(N)=O)c1` (configuration not stated), for which the inhibition is 2.1% (active).

`Cn1c(=O)c2c(ncn2C)n(C)c1=O`: the inhibition was -0.6%. On to `C[C@@]1(C2CCCC2)Cc2cc(OCC(=O)O)c(Cl)c(Cl)c2C1=O`, for which the inhibition is -4.6%.

As to `O=C1O/C(=C/Br)CCC1c1cccc2ccccc12` (configuration not stated), the inhibition was 2.5% (active). Turning to `CC(=O)Nc1nnc(S(N)(=O)=O)s1`, the inhibition is 0.8% (active). Turning to `CN1C[C@H](C(=O)N[C@]2(C)O[C@@]3(O)[C@@H]4CCCN4C(=O)[C@H](Cc4ccccc4)N3C2=O)C[C@@H]2c3cccc4[nH]cc(c34)C[C@H]21`, the inhibition was 10% (active). For the molecule `NC(=O)c1cccc(N)c1`, the inhibition is 2.2% (active). Turning to `C=C1C[C@@]23CC[C@H]4[C@@](C)(CCC[C@@]4(C)C(=O)OC4OC(CO)C(O)C(O)C4O)[C@@H]2CCC1(OC1OC(CO)C(O)C(O)C1OC1OC(CO)C(O)C(O)C1O)C3` (some centres not stated), the inhibition was 5.4% (active). For `NC(=NCc1ccccc1)NC(=O)c1nc(Cl)c(N)nc1N` the value was 4.4% (active); for `C#CCn1c(=O)c2c(ncn2C)n(C)c1=O`, -0.9%; for `CC1=C(C)C(=O)C(CCCCC#CCCCC#CCO)=C(C)C1=O`, 5.7% (active). For `C#CCN1C(C)=C(C(=O)OC)C(c2cccc([N+](=O)[O-])c2)C(C(=O)OCC)=C1C` (configuration not stated) the value was -3%; for `CSC(=N)N`, -7.4%. Under `CC(C)(Sc1ccc(CCN(CCCCC2CCCCC2)C(=O)NC2CCCCC2)cc1)C(=O)O` stands 0.8% (active). On to `CC(C)(C(=O)O)c1ccc(C(O)CCCN2CCC(C(O)(c3ccccc3)c3ccccc3)CC2)cc1` (configuration not stated), for which the inhibition was -1.3%. As to `c1cnc2c(c1)ccc1cccnc12`, the inhibition was -2.1%.

Take `Cc1ccc(O)c(N=Nc2ccccc2)n1`: the inhibition was 67.9% (active). As for `COc1ccc(C(=O)NCc2cccnc2)cc1C(=O)NCc1cccnc1`, the inhibition was -2.9%.

Regarding `CN=C(N)NCCC[C@H](N)C(=O)O`, the inhibition was -2.7%. With `N[C@@H]1CONC1=O`, the inhibition was -12.8%. For `NCCCCCCCCCCN`, the inhibition was 0%.

For the molecule `O=C1c2c(O)ccc(O)c2C(=O)c2c(NCCNCCO)ccc(NCCNCCO)c21`, the inhibition is 42% (active). With `CN1[C@@H](CC(=O)c2ccccc2)CCC[C@H]1C[C@H](O)c1ccccc1`, the inhibition is 4.3% (active). `O=S(=O)(c1cccc2c(Cl)cccc12)N1CCCNCC1`: the inhibition is 0.5% (active). As for `CN1C2CCC1CC(OC(=O)C(CO)c1ccccc1)C2` (configuration not stated), the inhibition was 3% (active). `CN[C@H](CC(=O)O)C(=O)O`: the inhibition is 2.3% (active).

For `Oc1cc(O)c2c(c1)O[C@H](c1ccc(O)c(O)c1)[C@@H](O)C2`, the inhibition is 12.2% (active). For `CCN(c1nc(N)c(C(=O)N=C(N)N)nc1Cl)C(C)C`, the inhibition was -3.8%. On to `COc1ccccc1N1CCN(CCCCN2C(=O)c3ccccc3C2=O)CC1`, for which the inhibition was 3.6% (active).

Regarding `[N-]=[N+]=Nc1ccc(C(=O)CSC[C@H](NC(=O)CC[C@H](N)C(=O)O)C(=O)NCC(=O)O)cc1`, the inhibition is 6.8% (active). `CCCn1c(=O)c2[nH]c(C3CCCC3)nc2n(CCC)c1=O`: the inhibition is 2.3% (active). For `C=C1C[C@@]23CC[C@H]4[C@@](C)(CCC[C@@]4(C)C(=O)O)[C@@H]2CC[C@]1(O)C3` the value was -3.8%. Turning to `COC(=O)[C@H]1[C@H]2C[C@H]3c4[nH]c5ccccc5c4CCN3C[C@H]2CC[C@@H]1O`, the inhibition is 6.1% (active).

With `COc1cc2c(cc1OC)C1CC(=O)C(CC(C)C)CN1CC2` (configuration not stated), the inhibition is 2.6% (active). On to `COc1cc2c(cc1O)CC[C@@H]1[C@@H]2CC[C@]2(C)[C@@H](O)CC[C@@H]12`, for which the inhibition was 36% (active). As for `CC(N)=O`, the inhibition is 4.6% (active). Under `CN1C2CCC1CC(OC(=O)C(O)c1ccccc1)C2` (configuration not stated) stands -5.9%. Under `CN1CCc2cc(O)c(O)cc2C(c2ccccc2)C1` (configuration not stated) stands 14.7% (active); under `CCCCCCCC/C=C\CCCCCCCC(=O)NCCO`, 6.9% (active). Consider `OC[C@H]1O[C@@H](n2cnc3cncnc32)[C@H](O)[C@@H]1O`, for which the inhibition was 4.9% (active). Consider `Nc1ncnc2c1c(I)cn2[C@@H]1C[C@H](N)[C@@H](O)[C@H]1O`, for which the inhibition is 2.7% (active). For `Cn1cc(C(F)(F)F)nc1-c1ccc(OCC(O)CNCCOc2ccc(O)c(C(N)=O)c2)cc1` (configuration not stated) the value was 5.6% (active); for `CCCCCCCCCC(=O)NC(CN1CCOCC1)[C@H](O)c1ccccc1` (some centres not stated), 4.7% (active). Consider `Cc1nnc(SCC2=C(C(=O)O)N3C(=O)[C@@H](NC(=O)Cn4cnnn4)[C@H]3SC2)s1`, for which the inhibition was -3.9%.

With `CNCCCC1c2ccccc2C=Cc2ccccc21`, the inhibition was -4.7%. Consider `Nc1ccc(N2C(=O)c3ccccc3C2=O)c(Cl)c1`, for which the inhibition is 10.7% (active). On to `O=C1NC(c2cccc([N+](=O)[O-])c2)=CCN1c1ccccc1O`, for which the inhibition was 3.1% (active). As to `NC(N)=NC(=O)c1nc(Cl)c(N2CCCCCC2)nc1N`, the inhibition is 1.7% (active). Turning to `O=C1C(SCCO)=C(SCCO)C(=O)c2ccccc21`, the inhibition was -58.7%.
